Laboratory results reported in PubChem BioAssay.
Calls of active or inactive are those of the source. No stated cut-off is given here; in the data, active means fold change permeability below about 0.7 or above about 1.3; inactive means in between.

Test: modulators of brain endothelial barrier permeability, primary screen, cell-based, FITC-avidin fluorescence, HTS (AID 1963498); further: test concentration not given here
Conditions: actives lie on both sides

SMILES | fold change permeability
O=c1cc2c(=O)oc3cc(O)c(O)oc3c2c(O)c1O | 1.9 (active)
N[C@@H](CC(=O)O)C(=O)O | 1 (inactive)
COc1cc2c[n+](C)c3c4cc5c(cc4ccc3c2cc1OC)OCO5 | 1.1 (inactive)
CC(C)NCC(O)c1ccc(O)c(O)c1 (stereo not drawn) | 1.4 (active)
O=C(NCc1cccnc1)c1ccc([N+](=O)[O-])o1 | 1 (inactive)
CN1CCN(CCCN2c3ccccc3Sc3ccc(C(F)(F)F)cc32)CC1 | 1.2 (inactive)
Oc1ccccc1O | 0.9 (inactive)
NC(=O)OCC(COC(N)=O)c1ccccc1 | 0.8 (inactive)
Cc1ccc(/C=N\NC(=O)c2n[nH]c3c2CCCC3)cc1 | 1.1 (inactive)
O=C(OC12CC3CC(CC(C3)C1)C2)c1ccc(NCc2cc(O)ccc2O)cc1 | 1 (inactive)
CN1CCN(C(=O)c2ccc(-n3nc(-c4ccc(C(=O)O)cc4)cc3-c3cc(C(C)(C)C)cc(C(C)(C)C)c3)cc2)CC1 | 1 (inactive)
Nc1ccn([C@H]2CC[C@@H](CO)O2)c(=O)n1 | 1 (inactive)
Nc1ccc(-c2ccc3ncc4ccc(=O)n(-c5cccc(C(F)(F)F)c5)c4c3c2)cn1 | 1.3 (active)
COc1cc(/C=C/C(=O)N2CCN(CC(=O)N3CCCC3)CC2)cc(OC)c1OC | 1 (inactive)
CNCCC(Oc1ccccc1OC)c1ccccc1 (stereo not drawn) | 0.8 (inactive)
O=C(c1cc(O)c(O)c([N+](=O)[O-])c1)c1ccccc1F | 1.7 (active)
O=P(O)(O)C(O)(Cn1ccnc1)P(=O)(O)O | 0.8 (inactive)
C(=C\c1ccccc1)/CN1CCN(C(c2ccccc2)c2ccccc2)CC1 | 1.2 (inactive)
